PubChem BioAssay (NCI)
The panel holds about 79,000 compounds, 15% with a hit somewhere; the sample as a whole holds those more often. Values without a mark were called inactive. The source made the active and inactive calls. Cut-off read from the data, not from the text of the source: active = growth inhibition above about 70%; inactive = the rest.

Experiment: NCI Yeast Anticancer Drug Screen. Data for the cln2 rad14 strain (AID 165);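 note: 0% = growth equal to vehicle treated cultures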
Details: S. cerevisiae cln2 rad14 strain, stronger effect = higher value
Procedure: Growth inhibition of yeast strains with defined genetic alterations is measured as a screen for potential anti-cancer activity. Selected strains with alterations in DNA damage repair or cell cycle control were exposed to compounds and growth inhibition was measured relative to vehicle treated controls. The strain used in this assay is cln2 rad14

[1] = at 5.0 µM (retest, dose inferred, filed as 0.5)
[2] = at 50.0 µM (retest, dose inferred, filed as 5.0)

CC(C)(C)c1cc(Cl)c(O)c(Cc2cc(C(C)(C)C)cc(Cl)c2O)c1
growth inhibition [1]: 14%
growth inhibition [2]: 79% (active)
growth inhibition (at 50.0 µM): 82% (active)

CSc1nc2ccccc2s1
growth inhibition [1]: 4%
growth inhibition [2]: 0%
growth inhibition (at 50.0 µM): 43.9%

O=S(=O)(O)CC[S][Sn]([S]CCS(=O)(=O)O)([c]1ccccc1)[c]1ccccc1 (tested in a mixture with another compound)
growth inhibition [1]: 28%
growth inhibition [2]: 94% (active)
growth inhibition (at 50.0 µM): 79.8% (active)

COc1ccc2c(C(=O)c3ccccc3)c3[n+](cc2c1OC)CCc1cc2c(cc1-3)OCO2
growth inhibition [1]: -4%
growth inhibition [2]: 21%
growth inhibition (at 50.0 µM): 30.1%

O=C1COCC(=O)OCCOCCSCCOCCO1
growth inhibition [1]: 4%
growth inhibition [2]: 41%
growth inhibition (at 50.0 µM): 37.2%

CCOc1ccccc1/C=C1\NC(=O)N(/C=C2\C(=O)Oc3ccccc3C2=O)C1=O
growth inhibition [1]: 6%
growth inhibition [2]: 95% (active)
growth inhibition (at 50.0 µM): 88.5% (active)

COc1ccc2nc3cc(Cl)ccc3c(NCCC[N+](C)(C)CCCCCCCCCC[N+](C)(C)CCCNc3c4ccc(Cl)cc4nc4ccc(OC)cc34)c2c1
growth inhibition [1]: 24%
growth inhibition [2]: 94% (active)
growth inhibition (at 50.0 µM): 55.8%

Oc1cc(Br)ccc1/C=N/Nc1ccccn1
growth inhibition [1]: -1%
growth inhibition [2]: 53%
growth inhibition (at 50.0 µM): -21.8%

O=C(c1ccccc1)C1(C(=O)c2ccccc2)/C(=N\O)C2CCC1C2 (configuration not stated)
growth inhibition [1]: -2%
growth inhibition [2]: 94% (active)
growth inhibition (at 50.0 µM): 1.9%

CCC(C(c1ccc(Cl)cc1)c1ccc(Cl)c(Cl)c1)[N+](=O)[O-] (configuration not stated)
growth inhibition [1]: 4%
growth inhibition [2]: 30%
growth inhibition (at 50.0 µM): 34%

N#CC(C(=O)CCCC(=O)Nc1cccc([N+](=O)[O-])c1)c1cccc2ccccc12 (configuration not stated)
growth inhibition [1]: 4%
growth inhibition [2]: 11%
growth inhibition (at 50.0 µM): 22.6%

Cc1cc(-c2ccc(N=Nc3cc(S(=O)(=O)O)c4ccccc4c3N)c(C)c2)ccc1N=Nc1cc(S(=O)(=O)O)c2ccccc2c1N
growth inhibition [1]: 31%
growth inhibition [2]: 48%
growth inhibition (at 50.0 µM): 30.6%

CCCCCCCCc1cc[n+](C2=C([O-])c3ccccc3C(=O)C2=O)cc1
growth inhibition [1]: 99% (active)
growth inhibition [2]: 95% (active)
growth inhibition (at 50.0 µM): 98.5% (active)

O=[N+]([O-])c1ccc(C2=C[P+](c3ccccc3)(c3ccccc3)C=C(c3ccccc3)O2)cc1
growth inhibition [1]: 30%
growth inhibition [2]: 98% (active)
growth inhibition (at 50.0 µM): 86.4% (active)
